Compound activity deposited in PubChem BioAssay by National Center for Advancing Translational Sciences (NCATS).
D2 PAM-1 – potentiates the human D2 dopamine receptor allosterically; 360,000 compounds, 0.23% hits; P14416; DiscoveRx D2 beta-arrestin cells, luminescence, 90 min; 100% = 57 uM dopamine signal; potentiation, % (concentration not given with the values); in the data active = potentiation above about 50%; inconclusive = mostly about 30% to 49%
Target sequence (P14416 whole entry, looked up): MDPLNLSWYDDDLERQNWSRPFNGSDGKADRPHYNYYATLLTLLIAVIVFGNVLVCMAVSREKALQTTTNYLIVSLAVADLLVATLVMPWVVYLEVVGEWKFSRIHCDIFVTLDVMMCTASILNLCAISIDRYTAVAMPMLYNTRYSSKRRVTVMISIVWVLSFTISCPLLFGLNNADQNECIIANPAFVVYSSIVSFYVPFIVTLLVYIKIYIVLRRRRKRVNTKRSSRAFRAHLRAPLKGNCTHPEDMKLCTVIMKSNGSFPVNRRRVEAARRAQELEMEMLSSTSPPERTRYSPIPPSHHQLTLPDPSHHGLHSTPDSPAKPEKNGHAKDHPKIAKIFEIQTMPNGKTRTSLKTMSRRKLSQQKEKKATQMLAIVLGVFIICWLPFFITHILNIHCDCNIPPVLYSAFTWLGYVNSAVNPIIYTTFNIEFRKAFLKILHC
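PathHunter beta-arrestin assay in DiscoveRx D2 cells. Compounds were added with an EC20 of dopamine (50 nM final) for 90 min at 37 deg C. Luminescence was read 1 h after detection reagent, with 57 uM dopamine as the EC100 control.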
D2 antagonist – D2 dopamine receptor (human) antagonism | inhibition, % at 10 µM | 340,000 compounds, 2% hits | HEK293 TREx D2 cells, calcium flux, dopamine EC80 | P14416; in the data active = inhibition above about 30%; inactive = below that, where a call was filed; also: 0% is about no effect
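Measurement of antagonist activity uses fluorescent calcium dye in inducible HEK293 T-REx D2 cells: 10 s baseline, compound addition with 180 s read, EC80 dopamine addition with a further 180 s read.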
D2 ag-1 – activates the human D2 dopamine receptor; P14416; activation, % (no concentration beside the values); 360,000 compounds, 0.084% hits; DiscoveRx PathHunter D2 beta-arrestin, luminescence, 90 min; 100% = 57 uM dopamine signal; in the data active = activation above about 40%; inconclusive = between about 15% and that limit
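Agonist mode: compounds alone added to overnight-plated D2 PathHunter cells for 90 min at 37 C, with 57 uM final dopamine (EC100) defining full response. Beta-arrestin recruitment detected by chemiluminescent reagent, read after 1 h at ambient temperature.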
D2 PAM-2 – positively modulates the human D2 dopamine receptor allosterically | P14416 | HEK293 T-REx D2, calcium flux, EC20 dopamine potentiation | potentiation, % at 10 µM | 340,000 compounds, 0.34% hits | AID 485347;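 active = potentiation over 3 SD above the plate norm, cut at about 30% in these data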; also: 0% is about no effect
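Potentiation of an EC20 dopamine calcium response measured kinetically over 180 s, after a preceding 180 s compound-only read flagging agonists. Cells: inducible Hek293 Trex D2 line, 4000/well, cultured overnight at 30 C before dye loading.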
D2 ag-2 – activates the human D2 dopamine receptor. 340,000 compounds, 0.53% hits. activation, % at 2 µM. AID 485358. HEK293 T-REx D2 cells, calcium flux agonist mode. P14416;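 active = activation over 3 SD above normal in the single-dose calcium agonist read, cut at about 30% in these data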; also: 0% is about no effect
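Tetracycline-induced HEK293 T-REx cells with force-coupled D2 receptor, plated overnight at 30 C, loaded with no-wash calcium dye. After a 10 s baseline, compound was pin-added and calcium flux read kinetically for 180 s; calcium rises flagged agonists.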
An asterisk follows results filed as active; ? = inconclusive; . = not tested or not shown. Sampled rows, rich in hits. Any-hit rate of the full collection: about 2.4%.

SMILES	D2 PAM-1	D2 antagonist	D2 ag-1	D2 PAM-2	D2 ag-2
Cc1cc(N/N=C/c2ccccc2O)nc(-c2ccccc2O)n1	-19.1	3.9	-2.0	2.0	-0.8
O=C(NCC1c2ccccc2CCN1C(=O)CN1C(=O)c2ccccc2C1=O)C1CCCCC1 (stereo unspecified)	-10.1	30.4*	-2.1	-5.0	-0.5
C[C@H](NC(=O)c1nc[nH]c1C(=O)NC(c1ccccc1)c1ccccc1)C(=O)OC(C)(C)C	-10.7	.	-0.5	.	.
Cc1ccc(CO/N=C\Cc2snc(Sc3ncc(C(F)(F)F)cc3Cl)c2C#N)cc1	10.6	33.5*	2.1	-0.5	0.3
O=C1CCC(C(=O)N2CCN(c3ccc(F)cc3)CC2)CN1CC1CCCCC1 (stereo unspecified)	-11.0	-0.6	-3.7	1.0	-0.6
O=C(Nc1ccc(F)c(F)c1)c1cc(S(=O)(=O)NCc2ccc3c(c2)OCO3)ccc1F	.	.	.	-16.0	-1.2
CNCCCN1c2ccccc2CCc2ccccc21	-28.0	39.1*	-0.8	-22.7	1.7
COc1ccc(C2CC(c3ccccc3)n3nnnc3N2)cc1 (stereo unspecified)	-6.0	-2.1	-1.7	3.7	1.0
Cc1ccc(-c2nonc2NC(=O)c2ccc(F)cc2)cc1C	.	.	.	-6.4	-0.6
CCOC(=O)c1cc2c(=O)n3ccccc3nc2n(CCCOC)c1=NC(=O)C(C)(C)C	-9.0	-6.1	-4.2	-7.7	31.8*
CCCOc1ccc(C(=O)NNC(=S)NC(C)=O)cc1	-24.4	.	-5.8	4.7	.
CN(C)S(=O)(=O)c1ccc(Cl)c(NC(=O)CN2CCCCCC2)c1	-22.5	34.0*	-2.6	-29.6	-2.9
COc1ccc(-n2nc([N+](=O)[O-])c(=NCCc3ccc(OC)c(OC)c3)n2O)cc1	136.8*	-0.8	?	2.9	1.4
Nc1ccc(C(=O)O)cc1[N+](=O)[O-]	-5.5	-18.5	-4.7	-1.5	0.0
O=C(NCc1ccccc1)Nc1cccn(Cc2ccccc2Cl)c1=O	-3.7	33.2*	-3.3	-7.5	-2.2
Cc1cc(C)c(OCCCCNCc2ccccc2)c(Cl)c1	-20.0	49.0*	-1.7	-13.8	-0.7
CCOC(=O)C1CCN(Cc2ccc3ccccc3c2)CC1	-2.7	9.0	-0.3	-15.7	12.9
CCOc1ccc(NC(=O)Cn2c(=O)n(CCCCC(=O)NCCc3ccc(Cl)cc3)c(=O)c3ccccc32)cc1	.	.	.	-0.1	-0.3
COc1ccc(CCNC(=O)CSc2ccccc2)cc1OC	2.4	-13.0	-0.8	8.0	0.7
CC(=O)c1ccc(OCC(O)CN2CCOCC2)cc1 (stereo unspecified)	-12.2	9.2	-4.4	-12.1	-0.5
O=S(=O)(c1ccc(SCCO)nc1)N1CCCC1	10.6	2.9	-0.1	48.9*	1.1
O=C(CSc1nnc(NC(=O)c2c(F)cccc2F)s1)NCC1CCCO1 (stereo unspecified)	8.8	73.8*	0.9	-12.7	0.9
COc1ccc(/C=C\C(=O)NCC(=O)N/N=C/c2cccc(OC)c2O)cc1	-14.4	-3.0	-3.6	-15.6	0.5
Cc1ccc2nc(SCC(=O)NCC3CCCO3)c(C#N)cc2c1 (stereo unspecified)	4.4	40.7*	-0.2	-12.5	-1.5
CCc1nn2c(=O)c(S(=O)(=O)Nc3ccc(OC)c(Cl)c3)c(C)nc2s1	.	.	.	-2.0	1.3
SMILES	D2 PAM-1	D2 antagonist	D2 ag-1	D2 PAM-2	D2 ag-2
CN(C)NC(=S)Nc1cccc(Cl)c1	-2.3	44.6*	3.2	2.1	0.8
O=C(Nc1ccccc1C(=O)N1CCCC1)c1ncoc1-c1cccc(Cl)c1	-1.2	16.9	3.7	3.4	-0.1
CC(=O)Nc1ccc(N2CCCC2)cc1	-9.8	-13.6	1.0	-15.3	0.3
CC(=O)NC1CC2CCCC(C1)N2CC(=O)NCc1ccc(F)cc1 (stereo unspecified)	3.5	21.7	-1.4	-8.1	0.0
c1ccc(CN=C2CCCc3ccccc3N2)cc1	-23.8	.	-3.9	.	.
O=C1C=C(c2ccccc2)C[C@H](c2cccs2)[C@H]1n1nnc([N+](=O)[O-])n1	57.8*	.	13.3	-1.4	.
O=C(NCc1ccccc1Cl)C1CCN(C(=O)N2CCOc3ccccc32)CC1	.	.	.	7.1	-1.7
COC(=O)c1ccccc1NC(=O)NCc1ccc2c(c1)OCO2	-15.4	34.4*	-0.1	-10.8	0.0
Clc1ccc(CN2CCC(Cc3ccccc3)CC2)cc1	-40.7	48.3*	-1.4	-32.6	-1.3
CCC1CN(C(=O)Nc2cccc(OC)c2)c2ccccc2O1 (stereo unspecified)	.	.	.	3.0	0.5
Cn1c(=O)c2sccc2n2c(CCCC(=O)NCc3ccc(F)cc3)nnc12	-8.3	-11.6	-0.9	33.0*	2.5
CCN1CCN(CCC(=O)Nc2cc(C)ccc2C)CC1	-4.2	20.8	1.6	5.9	0.1
Cc1ccc(-n2nnc3c(SCC(=O)NCC4CCCO4)ncnc32)cc1 (stereo unspecified)	-2.2	46.4*	3.5	.	-1.2
COC(=O)c1ccc(C)c(NC(=O)Cn2cnc3ccccc3c2=O)c1	-0.7	35.4*	0.4	0.5	1.0
CCOc1ccc(NC(=O)CSc2nnc(C3CC3)n2C)cc1S(=O)(=O)N1CCCCC1	2.6	43.8*	-0.3	-5.5	0.0
COc1ccc(C(CNC(=O)C(C)(C)Oc2ccc(Cl)cc2)N2CCOCC2)cc1 (stereo unspecified)	-35.6	.	-6.8	.	.
COc1ccc(C(C)(C)C)cc1NC(=O)CCCn1c(=O)oc2ccccc21	-22.0	50.8*	-3.1	-28.4	-2.0
Cc1cccc(C)c1OCc1n[nH]c(=S)n1N	-20.8	43.2*	14.4	-5.0	1.7
Fc1ccc(N2CCN(Cc3cnc(Cl)s3)CC2)cc1	-13.8	-12.3	-0.5	-12.0	38.9*
CC(C)Sc1oc(-c2ccco2)nc1S(=O)(=O)c1ccccc1	-15.2	32.7*	-2.6	-2.7	-2.6
O=C(/C=C/c1ccc(N2CCC(c3ccccc3)=N2)cc1)c1ccccc1	-14.4	32.7*	-5.3	-3.6	36.6*
O=C(O)c1ccccc1-c1ccccc1C(=O)NNc1ccccc1	5.1	-27.6	-3.8	-5.5	37.2*
